# Source: PubChem BioAssay (several laboratories)
# The list is not random: actives were taken first. Their share in the collection is about 5.4%.
# A3A deaminase – blocks human APOBEC3A ssDNA deamination; AID 493011; 330,000 tested, 0.41% active; inhibition, % at 20 µM; recombinant A3A, FAM/TAMRA ssDNA deamination fluorescence;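 active = at least 40% inhibition at 20 µM here, with at most 30% in a related deaminase screen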;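 note: plate controls were A3A with DMSO for no effect and wells lacking A3A enzyme for full effect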
# APOBEC3G inh – inhibitors of human APOBEC3G DNA deaminase; Q9HC16; recombinant A3G, ssDNA deamination FAM/TAMRA fluorescence; inhibition, % at 20 µM; 330,000 tested, 0.28% active; AID 493012;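 active = inhibition of at least 40% at 20 µM, with no more than 30% in the related APOBEC3A deaminase screen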;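 note: plate controls were DMSO wells with A3G for no effect and wells lacking A3G enzyme for full effect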
# Target sequence (Q9HC16 whole entry, looked up): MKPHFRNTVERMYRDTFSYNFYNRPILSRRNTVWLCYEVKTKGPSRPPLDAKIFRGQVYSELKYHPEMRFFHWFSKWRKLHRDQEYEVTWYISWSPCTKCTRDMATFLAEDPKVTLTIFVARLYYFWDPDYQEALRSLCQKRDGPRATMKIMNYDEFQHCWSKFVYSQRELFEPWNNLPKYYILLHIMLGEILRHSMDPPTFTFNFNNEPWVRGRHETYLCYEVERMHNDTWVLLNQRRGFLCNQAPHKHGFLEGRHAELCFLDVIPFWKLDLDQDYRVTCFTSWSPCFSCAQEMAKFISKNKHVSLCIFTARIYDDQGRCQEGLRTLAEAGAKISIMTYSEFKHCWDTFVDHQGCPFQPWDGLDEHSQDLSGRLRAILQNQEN
# rCAG RNA binder – molecules binding r(CAG) RNA repeats. r(CAG) RNA repeat, TO-PRO-1 dye displacement fluorescence. inhibition, % at 3 µM. 370,000 tested, 1.3% active;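 active = inhibition above the plate cutoff, the mean of all test compounds on that plate plus 3 SD, cut at about 35% in these data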;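 note: 0% = DMSO alone and 100% = 100 µM mitoxantrone as full dye displacement; higher means more dye released from RNA so lower well fluorescence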
# PHOSPHO1 block – blocks human PHOSPHO1 phosphatase activity | inhibition, % at 13.3 µM | Q8TCT1 | AID 1565 | recombinant PHOSPHO1, absorbance phosphatase assay | 290,000 tested, 1.1% active; in the data active = inhibition above about 60%
# aDG glyco up – alpha-DG glycosylation activation; Pro5-aDG cells, alpha-DG glycosylation AlphaScreen (IIH6); 0% Pro5, 100% B10-LARGE cell signal; activation, % at 10 µM; 360,000 tested, 0.22% active; AID 624168;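 active = activation of at least 8% versus controls, or a plate z-score of at least 8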;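 note: Pro5 are CHO cells carrying HIG-tagged alpha-DG that lacks glycosylation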
# ALR H2O2 inh – human ALR oxidase inhibition via reduced H2O2; P55789; purified ALR, DTT oxidation, H2O2 HRP-luminol luminescence; inhibition, % (concentration not given with the values); 290,000 tested, 3.8% active; AID 485317;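 active = mean replicate inhibition above about 79%, with every replicate also reaching it, limit read from the data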
# Target sequence (P55789 whole entry, looked up): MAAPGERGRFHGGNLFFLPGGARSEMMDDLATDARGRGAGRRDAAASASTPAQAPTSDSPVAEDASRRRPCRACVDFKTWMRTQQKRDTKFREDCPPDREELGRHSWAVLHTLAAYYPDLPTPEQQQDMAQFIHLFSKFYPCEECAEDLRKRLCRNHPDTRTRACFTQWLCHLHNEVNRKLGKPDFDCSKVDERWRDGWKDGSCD
# A3A conf – confirmation of human APOBEC3A DNA deaminase inhibitors; inhibition, % at 20 µM; 1,400 tested, 63% active; recombinant A3A, ssDNA deaminase UDG fluorescence assay; shares compounds with A3A deaminase;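 active = inhibition reaching a set limit, 80% of the first screen's cutoff, at 20 µM in any replicate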;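 note: plate controls were DMSO wells with A3A for no effect and wells lacking A3A enzyme for full effect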
# UDG ctr A3A – inhibits UDG, flagging false APOBEC3A inhibitors; shares compounds with A3A deaminase; AID 504714; UDG counterscreen, FAM/TAMRA uracil oligo fluorescence; 1,000 tested, under 10 active; inhibition, % at 20 µM; call rule not given here
# The depositor's hits bear a star; ? = inconclusive; . = not tested or not shown.
SMILES,A3A deaminase,APOBEC3G inh,rCAG RNA binder,PHOSPHO1 block,aDG glyco up,ALR H2O2 inh,A3A conf,UDG ctr A3A
Cc1ccnc(NS(=O)(=O)c2ccc(NC(=O)Cc3cccs3)cc2)n1,54*,30,.,4,0,-4,61*,-4
Cc1noc(NS(=O)(=O)c2ccc(NC(=O)COc3ccc(C#N)cc3)cc2)c1C,-7,-6,13,.,0,21,.,.
C/C(=N\Nc1ccc([N+](=O)[O-])cc1[N+](=O)[O-])C(C)(C)C(C(=O)O)C(=O)O,5,0,11,1,0,83*,.,.
Cc1ccc(-c2nc3cnccn3c2Nc2ccc3c(c2)OCO3)o1,-2,1,6,10,0,.,.,.
O=C(O)c1ccc(/C=C/c2ccc3cccc(O)c3n2)cc1,4,-2,12,-20,0,.,.,.
CCOC(=O)C1(C)CCN1C(=O)c1oc2ccccc2c1C (configuration not stated),.,.,-1,.,0,.,.,.
C=CCn1c2[n+](c3ccccc3c1=O)CCCCC2,67*,14,-3,-21,0,3,52*,-2
CCCn1c(=O)c2sccc2n2c(CCCC(=O)NCc3ccco3)nnc12,46*,15,2,29,0,0,34*,.
COc1ccccc1NC(=O)COC(=O)c1cc2c(s1)CCC2,56*,6,5,.,0,.,46*,-1
COc1ccc(OCC(=O)Nc2ccc(S(=O)(=O)Nc3cc(C)nc(C)n3)cc2)cc1,-1,-4,6,-2,0,-2,.,.
CCOC(=O)CNC(=O)CSc1nc(Cc2cccs2)nc2ccccc12,4,1,8,19,1,79*,.,.
CC1C[N+](=C2C=C(N3CCOCC3)CC(C)(C)C2)CC(C)O1 (configuration not stated),57*,18,0,-12,0,-1,65*,1
Cc1ccccc1NC(=O)C(C)OC(=O)C1CCCO1 (configuration not stated),.,.,1,.,0,.,.,.
CC(=O)Nc1ccc(-c2ccnc3c2CC(C)(C(=O)NCc2ccc(F)c(F)c2)O3)cc1 (configuration not stated),.,.,1,.,0,.,.,.
Cn1c(=O)c2ncn(CC(=O)NC3CCCCCC3)c2n(C)c1=O,43*,12,1,84*,0,3,15,.
COc1ccc2c(c1)CCCN2C(=O)C1CCCN(S(=O)(=O)c2ccccc2)C1 (configuration not stated),.,.,1,.,.,.,.,.
CC1(C(=O)NS(=O)(=O)c2ccccc2Cl)CCN1C(=O)C1(c2ccccc2)CCCC1 (configuration not stated),.,.,33,.,1,.,.,.
CC(C)(C)N(NC(=O)Nc1ccc(F)cc1)C(=O)c1ccccc1,0,-8,0,8,0,2,.,.
CCC[n+]1c(C)sc2c(OC)ccc(OC)c21,44*,19,-5,-7,0,26,20*,-1
O=C(Cc1ccccc1)Nc1nnc(-c2cccnc2)s1,.,.,1,.,.,.,.,.
Fc1ccc(NCc2n[nH]c(=S)n2Cc2ccccc2)cc1,-4,4,1,5,0,12,.,.
CCOC(=O)N1CCC(N2C(=O)c3ccc(C(=O)Nc4ccc(OC)cc4)cc3C2=O)CC1,-3,-3,2,41,0,-8,.,.
Cc1cc(C(=O)NC(C)CCC(C)C)c2ccccc2n1 (configuration not stated),46*,3,2,-4,0,-5,1,.
COc1cc2c(cc1OC)C[N+](C)(C)CC2,45*,11,1,-44,0,-7,75*,-4
COC(=O)Cn1cc(/C=C/c2cc[n+](C)cc2)c2ccccc21,66*,25,-45,-19,0,-47,67*,0
SMILES,A3A deaminase,APOBEC3G inh,rCAG RNA binder,PHOSPHO1 block,aDG glyco up,ALR H2O2 inh,A3A conf,UDG ctr A3A
COC(=O)[C@]12C[C@H](CC(=O)NCCC(C)C)C(=O)N(Cc3ccc4c(c3)OCO4)C1=C[C@H](C(C)C)O[C@@H]2C1CC1,.,.,1,.,.,.,.,.
COc1ccc(C(=O)NC(C)c2nnc(SCc3ccc(Cl)c(Cl)c3)n2C)cc1 (configuration not stated),57*,16,-4,82*,0,-18,60*,-2
Oc1ccc2[nH]cc(-c3cccs3)c2c1-c1ccccc1,.,.,9,.,.,.,.,.
Cc1ccc(Nc2nc(N)nc(CCl)n2)cc1,-2,-2,2,51,1,7,.,.
O=C(O)CSCc1c(F)cccc1Cl,-2,-8,0,3,0,1,.,.
CCCCn1c2c(c(=N)c3c1CCC3)CCC2,63*,21,5,95*,0,-5,78*,-1
COc1ccc(/C=N/NC(=O)C(C)Sc2ccccn2)cc1[N+](=O)[O-] (configuration not stated),49*,11,1,13,0,-3,65*,12
CC(=O)c1cc(-c2cccc(Cl)c2O)c(=O)n2c1CCC2,.,.,7,.,.,.,.,.
COCCCn1c(-c2ccccc2Cl)n[nH]c1=S,-1,23,4,5,0,72,.,.
O=C(NCc1ccccc1)C1(C(=O)C2CC2)CC(c2ccccn2)=NO1 (configuration not stated),.,.,1,.,.,.,.,.
C[C@H]1c2cccc(O)c2C(O)=C2C(=O)C3(O)C(O)=C(C(N)=O)C(=O)[C@@H](N(C)C)[C@@H]3[C@@H](O)[C@@H]21 (some centres not stated),3,-5,6,.,0,-6,.,.
C=CCN=C1NC(c2ccccc2)C(C(=O)OC)=C(C)N1Cc1ccccc1C(F)(F)F (configuration not stated),.,.,4,.,.,.,.,.
COc1ccc(NC(=O)c2ccc(OCC3CCCO3)cc2)cc1OC (configuration not stated),50*,16,-1,.,0,-4,36*,0
CCSCCNC(=O)c1cc(-n2cnnc2)ccc1Cl,60*,25,-2,-25,0,-4,60*,2
CC(C)COC(=O)N(C)C[C@@H]1OCc2cnnn2CCCC(=O)N([C@@H](C)CO)C[C@@H]1C,.,.,-1,.,0,.,.,.
O=C(CSc1ncccn1)c1ccccc1Br,-2,-5,6,61*,0,?,.,.
Cc1ccc(C)c(NC(=O)C2CC(O)CN2C(=O)Oc2ccccc2)c1 (configuration not stated),54*,6,-1,12,0,.,41*,-3
O=C(c1cc(Cl)cc(Cl)c1)N1CC[C@H]2[C@H](CCCN2Cc2ccccc2)C1,.,.,2,.,.,.,.,.
COC(=O)/C=C1/S/C(=N/NC(=O)c2ccccc2C)NC1=O,53*,-7,4,20,0,2,2,-2
